# Tests used:
# Experiment in all cases: SPOT peptide array binding signal intensity (averaged, normalized) (arbitrary units (background-subtracted, floor 0; scale differs between SH3 domains)); higher = stronger binding of the SH3 domain to the peptide
# [1] = target: AgAbp1
# Method: (§1)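 GST-tagged SH3 domains from S. cerevisiae (Sc), A. gossypii (Ag), C. albicans (Ca) and S. pombe (Sp) were incubated at 10 ug/ml overnight at 4 C on cellulose SPOT membranes carrying 292 synthetic 15-mer peptides mined from the S. cerevisiae proteome (cysteines replaced by serines). Binding was detected with anti-GST antibody, HRP secondary and chemiluminescence, quantified with Genespotter, and reported as normalized spot intensities averaged over biological replicates.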
# [2] = target: AgBbc1
# Method: as §1
# [3] = target: AgBem1-D1
# Method: as §1
# [4] = target: AgBzz1-D1
# Method: as §1
# [5] = target: AgBzz1-D2
# Method: as §1
# [6] = target: AgCyk3
# Method: as §1
# [7] = target: AgFus1
# Method: as §1
# [8] = target: AgHof1
# Method: as §1
# [9] = target: AgHse1
# Method: as §1
# [10] = target: AgLsb1
# Method: as §1
# [11] = target: AgLsb4
# Method: as §1
# [12] = target: AgMyo5
# Method: as §1
# [13] = target: AgNbp2
# Method: as §1
# [14] = target: AgRvs167
# Method: as §1
# [15] = target: AgSho1
# Method: as §1
# [16] = target: AgSla1-D1-D2
# Method: as §1
# [17] = target: AgSla1-D3
# Method: as §1
# [18] = target: CaAbp1-D1
# Method: as §1
# [19] = target: CaAbp1-D2
# Method: as §1
# [20] = target: CaBbc1
# Method: as §1
# [21] = target: CaBem1-D1
# Method: as §1
# [22] = target: CaBzz1-D1
# Method: as §1
# [23] = target: CaBzz1-D2
# Method: as §1
# [24] = target: CaCyk3
# Method: as §1
# [25] = target: CaFus1
# Method: as §1
# [26] = target: CaHof1
# Method: as §1
# [27] = target: CaHse1
# Method: as §1
# [28] = target: CaLsb1
# Method: as §1
# [29] = target: CaLsb4
# Method: as §1
# [30] = target: CaMyo5
# Method: as §1
# [31] = target: CaNbp2
# Method: as §1
# [32] = target: CaRvs167
# Method: as §1
# [33] = target: CaRvs167-3
# Method: as §1
# [34] = target: CaSho1
# Method: as §1
# [35] = target: CaSla1-D1-D2
# Method: as §1
# [36] = target: CaSla1-D3
# Method: as §1
# [37] = target: ScAbp1
# Method: as §1
# [38] = target: ScBbc1
# Method: as §1
# [39] = target: ScBem1-D1
# Method: as §1
# [40] = target: ScBzz1-D1
# Method: as §1
# [41] = target: ScBzz1-D2
# Method: as §1
# [42] = target: ScCyk3
# Method: as §1
# [43] = target: ScFus1
# Method: as §1
# [44] = target: ScHof1
# Method: as §1
# [45] = target: ScHse1
# Method: as §1
# [46] = target: ScLsb1
# Method: as §1
# [47] = target: ScLsb2
# Method: as §1
# [48] = target: ScLsb3
# Method: as §1
# [49] = target: ScLsb4
# Method: as §1
# [50] = target: ScMyo3
# Method: as §1
# [51] = target: ScMyo5
# Method: as §1
# [52] = target: ScNbp2
# Method: as §1
# [53] = target: ScPex13
# Method: as §1
# [54] = target: ScRvs167
# Method: as §1
# [55] = target: ScSho1
# Method: as §1
# [56] = target: ScSla1-D1-D2
# Method: as §1
# [57] = target: ScSla1-D3
# Method: as §1
# [58] = target: SpAbp1-D1
# Method: as §1
# [59] = target: SpBbc1
# Method: as §1
# [60] = target: SpBzz1-D1
# Method: as §1
# [61] = target: SpBzz1-D2
# Method: as §1
# [62] = target: SpCyk3
# Method: as §1
# [63] = target: SpHof1
# Method: as §1
# [64] = target: SpHof1-2
# Method: as §1
# [65] = target: SpHof1-3
# Method: as §1
# [66] = target: SpHse1
# Method: as §1
# [67] = target: SpLsb1
# Method: as §1
# [68] = target: SpLsb4
# Method: as §1
# [69] = target: SpMyo1
# Method: as §1
# [70] = target: SpNbp2
# Method: as §1
# [71] = target: SpPex13
# Method: as §1
# [72] = target: SpRvs167
# Method: as §1
# [73] = target: SpSla1-D1-D2
# Method: as §1
# [74] = target: SpSla1-D3
# Method: as §1
binder,measurement,setting,value
ISNFVPPNLPMRRFK,SPOT peptide array binding signal intensity,[1],31.5
same,SPOT peptide array binding signal intensity,[2],182
same,SPOT peptide array binding signal intensity,[3],124
same,SPOT peptide array binding signal intensity,[4],90
same,SPOT peptide array binding signal intensity,[5],70.5
same,SPOT peptide array binding signal intensity,[6],1
same,SPOT peptide array binding signal intensity,[7],23
same,SPOT peptide array binding signal intensity,[8],186
same,SPOT peptide array binding signal intensity,[9],49
same,SPOT peptide array binding signal intensity,[10],136
same,SPOT peptide array binding signal intensity,[11],3890
same,SPOT peptide array binding signal intensity,[12],≤ 0
same,SPOT peptide array binding signal intensity,[13],64
same,SPOT peptide array binding signal intensity,[14],256
same,SPOT peptide array binding signal intensity,[15],20.5
same,SPOT peptide array binding signal intensity,[16],2.5
same,SPOT peptide array binding signal intensity,[17],3
same,SPOT peptide array binding signal intensity,[18],40
same,SPOT peptide array binding signal intensity,[19],9
same,SPOT peptide array binding signal intensity,[20],902
same,SPOT peptide array binding signal intensity,[21],21
same,SPOT peptide array binding signal intensity,[22],370
same,SPOT peptide array binding signal intensity,[23],297
same,SPOT peptide array binding signal intensity,[24],47
same,SPOT peptide array binding signal intensity,[25],152
same,SPOT peptide array binding signal intensity,[26],5
same,SPOT peptide array binding signal intensity,[27],72
same,SPOT peptide array binding signal intensity,[28],10.2
same,SPOT peptide array binding signal intensity,[29],5880
same,SPOT peptide array binding signal intensity,[30],28.5
QRKSLRRPTLSKPAV,SPOT peptide array binding signal intensity,[1],32
same,SPOT peptide array binding signal intensity,[2],108
same,SPOT peptide array binding signal intensity,[3],210
same,SPOT peptide array binding signal intensity,[4],40.5
same,SPOT peptide array binding signal intensity,[5],42
same,SPOT peptide array binding signal intensity,[6],1
same,SPOT peptide array binding signal intensity,[7],336
same,SPOT peptide array binding signal intensity,[8],66
same,SPOT peptide array binding signal intensity,[9],244
same,SPOT peptide array binding signal intensity,[10],4.25
same,SPOT peptide array binding signal intensity,[11],17
same,SPOT peptide array binding signal intensity,[12],1.5
same,SPOT peptide array binding signal intensity,[13],108
same,SPOT peptide array binding signal intensity,[14],1.67
same,SPOT peptide array binding signal intensity,[15],10
same,SPOT peptide array binding signal intensity,[16],14
same,SPOT peptide array binding signal intensity,[17],3.75
same,SPOT peptide array binding signal intensity,[18],272
same,SPOT peptide array binding signal intensity,[19],220
same,SPOT peptide array binding signal intensity,[20],338
same,SPOT peptide array binding signal intensity,[21],79
same,SPOT peptide array binding signal intensity,[22],78
same,SPOT peptide array binding signal intensity,[23],104
same,SPOT peptide array binding signal intensity,[24],16.5
same,SPOT peptide array binding signal intensity,[25],298
same,SPOT peptide array binding signal intensity,[26],≤ 0
same,SPOT peptide array binding signal intensity,[27],10
same,SPOT peptide array binding signal intensity,[28],0.5
same,SPOT peptide array binding signal intensity,[29],89.5
same,SPOT peptide array binding signal intensity,[30],3.5
same,SPOT peptide array binding signal intensity,[31],319
same,SPOT peptide array binding signal intensity,[32],17.5
same,SPOT peptide array binding signal intensity,[33],5.5
same,SPOT peptide array binding signal intensity,[34],76
same,SPOT peptide array binding signal intensity,[35],118
same,SPOT peptide array binding signal intensity,[36],≤ 0
same,SPOT peptide array binding signal intensity,[37],52.5
same,SPOT peptide array binding signal intensity,[38],45.8
same,SPOT peptide array binding signal intensity,[39],53
same,SPOT peptide array binding signal intensity,[40],32
same,SPOT peptide array binding signal intensity,[41],43
same,SPOT peptide array binding signal intensity,[42],17
same,SPOT peptide array binding signal intensity,[43],151
same,SPOT peptide array binding signal intensity,[44],0.5
same,SPOT peptide array binding signal intensity,[45],1190
same,SPOT peptide array binding signal intensity,[46],4
same,SPOT peptide array binding signal intensity,[47],6
same,SPOT peptide array binding signal intensity,[48],356
same,SPOT peptide array binding signal intensity,[49],10.5
same,SPOT peptide array binding signal intensity,[50],0.5
same,SPOT peptide array binding signal intensity,[51],1
same,SPOT peptide array binding signal intensity,[52],183
same,SPOT peptide array binding signal intensity,[53],≤ 0
same,SPOT peptide array binding signal intensity,[54],25
same,SPOT peptide array binding signal intensity,[55],250
same,SPOT peptide array binding signal intensity,[56],370
same,SPOT peptide array binding signal intensity,[57],38.8
same,SPOT peptide array binding signal intensity,[58],101
same,SPOT peptide array binding signal intensity,[59],3.5
same,SPOT peptide array binding signal intensity,[60],202
same,SPOT peptide array binding signal intensity,[61],≤ 0
same,SPOT peptide array binding signal intensity,[62],≤ 0
same,SPOT peptide array binding signal intensity,[63],38.8
same,SPOT peptide array binding signal intensity,[64],6.5
same,SPOT peptide array binding signal intensity,[65],375
same,SPOT peptide array binding signal intensity,[66],140
same,SPOT peptide array binding signal intensity,[67],8.75
same,SPOT peptide array binding signal intensity,[68],99
same,SPOT peptide array binding signal intensity,[69],7.75
same,SPOT peptide array binding signal intensity,[70],63.5
same,SPOT peptide array binding signal intensity,[71],10
same,SPOT peptide array binding signal intensity,[72],14.5
same,SPOT peptide array binding signal intensity,[73],≤ 0
same,SPOT peptide array binding signal intensity,[74],1
SKAKRPKFLLDLQIK,SPOT peptide array binding signal intensity,[61],0.5
same,SPOT peptide array binding signal intensity,[62],14.5
same,SPOT peptide array binding signal intensity,[63],25.2
same,SPOT peptide array binding signal intensity,[64],5
same,SPOT peptide array binding signal intensity,[65],386
same,SPOT peptide array binding signal intensity,[66],119
same,SPOT peptide array binding signal intensity,[67],1
same,SPOT peptide array binding signal intensity,[68],≤ 0
same,SPOT peptide array binding signal intensity,[69],≤ 0
same,SPOT peptide array binding signal intensity,[70],33.5
same,SPOT peptide array binding signal intensity,[71],2.5
same,SPOT peptide array binding signal intensity,[72],≤ 0
same,SPOT peptide array binding signal intensity,[73],3
same,SPOT peptide array binding signal intensity,[74],3
